Assay [1] addresses Serine/threonine-protein kinase MARK2 (Homo sapiens) (UniProt Q7KZI7). As to conditions: at 1 µM.
Assay [2] concerns the target PAS domain-containing serine/threonine-protein kinase (Homo sapiens) (UniProt Q96RG2). Conditions: at 0.1 µM.
For assay [3] the target is unchanged. Conditions: at 1 µM.
The target of assay [4] is Phosphorylase b kinase gamma catalytic chain, skeletal muscle/heart isoform (Homo sapiens) (UniProt Q16816). As to conditions: at 0.1 µM.
The target is the same in assay [5]. Conditions: at 1 µM.
The target in assay [6] is T1, Phosphorylase b kinase gamma catalytic chain, liver/testis isoform (Homo sapiens) (UniProt P15735).
T1 sequence (whole entry): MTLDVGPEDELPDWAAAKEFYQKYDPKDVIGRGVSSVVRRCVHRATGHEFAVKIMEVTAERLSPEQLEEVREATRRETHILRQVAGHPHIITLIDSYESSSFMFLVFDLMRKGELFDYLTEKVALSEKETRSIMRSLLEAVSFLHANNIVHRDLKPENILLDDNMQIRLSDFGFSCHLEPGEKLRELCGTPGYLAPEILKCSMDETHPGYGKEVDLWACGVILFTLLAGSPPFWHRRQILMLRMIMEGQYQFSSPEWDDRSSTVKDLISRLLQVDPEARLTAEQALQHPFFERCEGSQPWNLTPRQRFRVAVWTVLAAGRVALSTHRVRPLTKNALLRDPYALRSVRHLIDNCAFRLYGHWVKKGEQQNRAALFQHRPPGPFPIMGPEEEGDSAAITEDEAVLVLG
As to conditions: at 0.1 µM.

For assay [7], the target named is T1, Phosphorylase b kinase gamma catalytic chain, liver/testis isoform (Homo sapiens). As to conditions: at 1 µM.
For assay [8], the target named is Serine/threonine-protein kinase pim-1 (Homo sapiens) (UniProt P11309). As to conditions: at 0.1 µM.
Chain of Serine/threonine-protein kinase pim-1 (Homo sapiens) (P11309 whole entry, looked up): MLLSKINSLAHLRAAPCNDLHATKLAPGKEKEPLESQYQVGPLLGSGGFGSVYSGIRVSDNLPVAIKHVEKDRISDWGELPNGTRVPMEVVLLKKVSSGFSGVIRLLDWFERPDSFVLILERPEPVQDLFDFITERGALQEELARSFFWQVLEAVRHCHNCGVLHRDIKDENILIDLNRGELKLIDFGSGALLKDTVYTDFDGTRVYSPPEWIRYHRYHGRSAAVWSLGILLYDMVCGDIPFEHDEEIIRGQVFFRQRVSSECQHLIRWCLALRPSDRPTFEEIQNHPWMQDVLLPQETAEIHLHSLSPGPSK
Assay [9] shares this target. As to conditions: at 1 µM.
For assay [10], the target named is Serine/threonine-protein kinase pim-2 (Homo sapiens) (UniProt Q9P1W9). Conditions: at 0.1 µM.
Chain of Serine/threonine-protein kinase pim-2 (Homo sapiens) (Q9P1W9 whole entry, looked up): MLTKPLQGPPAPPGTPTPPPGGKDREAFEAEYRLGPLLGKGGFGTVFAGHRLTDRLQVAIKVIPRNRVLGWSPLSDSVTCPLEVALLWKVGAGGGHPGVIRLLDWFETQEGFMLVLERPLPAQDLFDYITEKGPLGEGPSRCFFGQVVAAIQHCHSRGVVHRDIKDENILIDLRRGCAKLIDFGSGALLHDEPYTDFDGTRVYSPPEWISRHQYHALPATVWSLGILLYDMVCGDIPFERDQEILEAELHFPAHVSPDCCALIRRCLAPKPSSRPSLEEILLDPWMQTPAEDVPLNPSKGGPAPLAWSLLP
For assay [11] the target is unchanged. Conditions: at 1 µM.
In assay [12] the target is Serine/threonine-protein kinase pim-3 (Homo sapiens) (UniProt Q86V86). Conditions: at 0.1 µM.
Assay [13] shares this target. As to conditions: at 1 µM.
The target of assay [14] is T2, MAP kinase-activated protein kinase 5 (Homo sapiens) (UniProt Q8IW41).
T2 sequence (whole entry): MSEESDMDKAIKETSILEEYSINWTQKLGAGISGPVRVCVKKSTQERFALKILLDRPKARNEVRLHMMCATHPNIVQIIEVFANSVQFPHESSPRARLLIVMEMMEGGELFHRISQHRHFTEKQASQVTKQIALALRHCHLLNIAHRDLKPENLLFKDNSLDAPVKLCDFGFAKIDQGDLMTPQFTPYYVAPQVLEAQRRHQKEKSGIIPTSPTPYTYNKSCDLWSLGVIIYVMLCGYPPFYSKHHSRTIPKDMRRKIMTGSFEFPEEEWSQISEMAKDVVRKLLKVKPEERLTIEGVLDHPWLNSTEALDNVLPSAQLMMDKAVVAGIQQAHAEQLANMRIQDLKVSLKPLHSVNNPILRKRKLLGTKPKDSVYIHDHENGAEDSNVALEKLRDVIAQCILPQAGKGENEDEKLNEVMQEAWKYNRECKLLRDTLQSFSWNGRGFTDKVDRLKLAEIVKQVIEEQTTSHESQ
As to conditions: at 0.1 µM.

The target in assay [15] is T2, MAP kinase-activated protein kinase 5 (Homo sapiens). Conditions: at 1 µM.
Assay [16] addresses Serine/threonine-protein kinase SIK1 (Homo sapiens) (UniProt P57059). Conditions: at 0.1 µM.
Assay [17] has the same target. Conditions: at 1 µM.
Assay [18] deals with Serine/threonine-protein kinase SIK2 (Homo sapiens) (UniProt Q9H0K1). As to conditions: at 0.1 µM.
Chain of Serine/threonine-protein kinase SIK2 (Homo sapiens) (Q9H0K1 whole entry, looked up): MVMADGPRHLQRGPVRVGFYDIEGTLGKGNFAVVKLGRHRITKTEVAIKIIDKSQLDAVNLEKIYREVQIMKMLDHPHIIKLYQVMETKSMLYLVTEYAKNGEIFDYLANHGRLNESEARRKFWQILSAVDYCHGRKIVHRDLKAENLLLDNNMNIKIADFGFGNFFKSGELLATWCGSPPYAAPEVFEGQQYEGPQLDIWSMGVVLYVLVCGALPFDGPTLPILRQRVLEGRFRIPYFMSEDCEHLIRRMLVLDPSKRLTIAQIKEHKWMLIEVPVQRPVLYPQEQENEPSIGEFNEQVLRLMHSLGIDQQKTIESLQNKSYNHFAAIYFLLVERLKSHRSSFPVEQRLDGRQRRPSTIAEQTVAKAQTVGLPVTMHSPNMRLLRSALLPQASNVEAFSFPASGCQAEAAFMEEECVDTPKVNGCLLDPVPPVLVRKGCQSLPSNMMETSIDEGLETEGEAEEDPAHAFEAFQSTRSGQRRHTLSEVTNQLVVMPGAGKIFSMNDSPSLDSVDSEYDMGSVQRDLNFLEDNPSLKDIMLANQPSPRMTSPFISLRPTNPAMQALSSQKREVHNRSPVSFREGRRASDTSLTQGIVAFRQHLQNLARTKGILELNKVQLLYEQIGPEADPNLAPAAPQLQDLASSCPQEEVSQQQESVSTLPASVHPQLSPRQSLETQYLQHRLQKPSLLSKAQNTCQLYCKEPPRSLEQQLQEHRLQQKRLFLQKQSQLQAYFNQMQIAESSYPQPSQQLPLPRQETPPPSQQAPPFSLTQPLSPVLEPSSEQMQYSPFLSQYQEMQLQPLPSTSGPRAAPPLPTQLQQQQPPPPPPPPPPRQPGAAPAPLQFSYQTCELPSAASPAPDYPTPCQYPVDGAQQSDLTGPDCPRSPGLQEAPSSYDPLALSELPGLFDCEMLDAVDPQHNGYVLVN
The target is the same in assay [19]. As to conditions: at 1 µM.
Assay [20] addresses T3, Serine/threonine-protein kinase TBK1 (Homo sapiens) (UniProt Q9UHD2).
T3 sequence (whole entry): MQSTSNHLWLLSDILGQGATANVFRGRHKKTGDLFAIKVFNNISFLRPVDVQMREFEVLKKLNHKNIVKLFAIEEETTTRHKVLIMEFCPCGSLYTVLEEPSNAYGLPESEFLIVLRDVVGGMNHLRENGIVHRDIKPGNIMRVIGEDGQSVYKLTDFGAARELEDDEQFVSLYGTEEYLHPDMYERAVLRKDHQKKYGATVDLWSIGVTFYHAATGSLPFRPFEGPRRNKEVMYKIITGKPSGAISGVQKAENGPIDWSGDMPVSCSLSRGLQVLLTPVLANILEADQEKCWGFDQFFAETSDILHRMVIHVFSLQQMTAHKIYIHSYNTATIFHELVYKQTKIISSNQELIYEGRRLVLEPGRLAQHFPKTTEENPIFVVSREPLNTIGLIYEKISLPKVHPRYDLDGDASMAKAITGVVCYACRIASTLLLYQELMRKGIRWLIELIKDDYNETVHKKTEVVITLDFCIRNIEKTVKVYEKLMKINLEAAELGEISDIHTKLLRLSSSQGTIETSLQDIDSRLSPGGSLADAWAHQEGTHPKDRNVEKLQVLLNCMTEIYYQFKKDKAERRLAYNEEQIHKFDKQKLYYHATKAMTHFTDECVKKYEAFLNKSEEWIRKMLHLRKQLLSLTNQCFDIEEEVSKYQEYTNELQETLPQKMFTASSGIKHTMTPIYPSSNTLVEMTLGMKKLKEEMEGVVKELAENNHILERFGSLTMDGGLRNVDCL
As to conditions: at 0.1 µM.

Each structure is given as a SMILES string.

Chain of PAS domain-containing serine/threonine-protein kinase (Homo sapiens) (Q96RG2 whole entry, the tested form may be a part): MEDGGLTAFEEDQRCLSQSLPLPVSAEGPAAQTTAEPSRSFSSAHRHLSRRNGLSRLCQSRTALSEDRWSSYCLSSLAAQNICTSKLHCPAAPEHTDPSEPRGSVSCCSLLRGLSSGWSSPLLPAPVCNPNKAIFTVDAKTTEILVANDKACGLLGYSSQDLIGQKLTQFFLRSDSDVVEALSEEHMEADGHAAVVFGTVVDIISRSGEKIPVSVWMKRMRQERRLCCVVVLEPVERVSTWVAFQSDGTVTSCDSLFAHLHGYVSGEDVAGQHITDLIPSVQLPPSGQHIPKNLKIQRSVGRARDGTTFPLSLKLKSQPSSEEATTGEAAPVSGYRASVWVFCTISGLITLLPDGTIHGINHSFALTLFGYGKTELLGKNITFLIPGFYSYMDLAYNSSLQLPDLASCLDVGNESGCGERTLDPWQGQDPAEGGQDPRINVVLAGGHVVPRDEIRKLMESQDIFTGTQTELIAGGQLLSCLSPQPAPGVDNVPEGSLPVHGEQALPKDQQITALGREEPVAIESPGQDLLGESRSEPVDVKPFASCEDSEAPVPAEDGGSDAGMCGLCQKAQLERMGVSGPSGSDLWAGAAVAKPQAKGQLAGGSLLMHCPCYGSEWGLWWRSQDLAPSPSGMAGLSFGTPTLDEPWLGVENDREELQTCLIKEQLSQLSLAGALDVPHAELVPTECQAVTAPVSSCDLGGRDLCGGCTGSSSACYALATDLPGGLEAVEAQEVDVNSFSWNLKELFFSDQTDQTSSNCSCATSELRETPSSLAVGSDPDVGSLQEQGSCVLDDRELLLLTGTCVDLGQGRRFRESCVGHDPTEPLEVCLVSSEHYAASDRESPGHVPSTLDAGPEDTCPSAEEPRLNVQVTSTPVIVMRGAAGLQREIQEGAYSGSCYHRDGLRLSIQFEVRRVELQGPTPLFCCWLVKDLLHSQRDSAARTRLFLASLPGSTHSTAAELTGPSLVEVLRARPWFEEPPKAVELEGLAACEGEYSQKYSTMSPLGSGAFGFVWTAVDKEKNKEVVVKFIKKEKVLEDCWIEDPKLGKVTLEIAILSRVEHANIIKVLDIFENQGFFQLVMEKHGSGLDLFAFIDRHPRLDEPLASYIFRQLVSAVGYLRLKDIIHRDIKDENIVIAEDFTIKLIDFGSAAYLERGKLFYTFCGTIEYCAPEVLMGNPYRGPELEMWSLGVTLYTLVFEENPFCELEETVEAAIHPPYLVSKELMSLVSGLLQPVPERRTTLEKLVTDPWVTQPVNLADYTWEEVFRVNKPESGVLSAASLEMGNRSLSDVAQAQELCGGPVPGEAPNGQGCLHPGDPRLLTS
Chain of Phosphorylase b kinase gamma catalytic chain, skeletal muscle/heart isoform (Homo sapiens) (Q16816 whole entry, looked up, canonical isoform): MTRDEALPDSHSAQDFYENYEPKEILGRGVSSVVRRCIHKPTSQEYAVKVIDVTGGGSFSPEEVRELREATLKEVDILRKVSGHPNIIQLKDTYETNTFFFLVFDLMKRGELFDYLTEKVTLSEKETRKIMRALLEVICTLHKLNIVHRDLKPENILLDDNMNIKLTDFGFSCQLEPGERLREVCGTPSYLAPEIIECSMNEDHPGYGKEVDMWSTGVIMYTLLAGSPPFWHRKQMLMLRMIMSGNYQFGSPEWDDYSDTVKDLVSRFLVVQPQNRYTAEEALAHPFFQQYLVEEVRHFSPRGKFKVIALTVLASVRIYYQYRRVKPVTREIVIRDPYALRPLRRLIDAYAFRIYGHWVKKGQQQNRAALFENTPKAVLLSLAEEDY
Chain of Serine/threonine-protein kinase MARK2 (Homo sapiens) (Q7KZI7 whole entry, the tested form may be a part): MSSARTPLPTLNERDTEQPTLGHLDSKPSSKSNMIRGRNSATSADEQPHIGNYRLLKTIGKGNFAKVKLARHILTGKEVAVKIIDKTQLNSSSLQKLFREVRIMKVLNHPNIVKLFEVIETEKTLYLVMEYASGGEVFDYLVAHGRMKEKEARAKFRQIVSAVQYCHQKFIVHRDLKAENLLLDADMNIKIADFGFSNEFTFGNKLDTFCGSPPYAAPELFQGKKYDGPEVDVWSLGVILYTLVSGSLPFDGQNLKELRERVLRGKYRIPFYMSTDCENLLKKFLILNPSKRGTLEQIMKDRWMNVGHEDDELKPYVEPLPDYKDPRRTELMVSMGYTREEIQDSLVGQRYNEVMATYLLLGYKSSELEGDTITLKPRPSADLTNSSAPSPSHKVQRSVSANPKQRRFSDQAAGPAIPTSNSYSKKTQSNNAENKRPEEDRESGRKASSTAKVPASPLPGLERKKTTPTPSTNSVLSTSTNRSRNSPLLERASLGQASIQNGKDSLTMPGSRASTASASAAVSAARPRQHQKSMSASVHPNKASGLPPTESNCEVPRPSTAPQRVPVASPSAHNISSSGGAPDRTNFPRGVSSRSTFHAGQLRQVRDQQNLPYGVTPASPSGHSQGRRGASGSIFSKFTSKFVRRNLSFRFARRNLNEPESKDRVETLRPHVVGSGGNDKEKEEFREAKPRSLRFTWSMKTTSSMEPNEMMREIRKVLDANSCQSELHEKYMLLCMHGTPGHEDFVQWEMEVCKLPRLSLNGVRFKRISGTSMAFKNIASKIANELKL

In general, inhibition refers to the change of the read-out against control, counted positive when it falls. With `O=C1Nc2ccc(C(=O)c3ccco3)cc2C1=Cc1cc(Cl)c(O)c(Cl)c1`, the inhibition is 8.29% in [1]; -0.44% in assay [2]; -0.13% in [3]; 2.98% in [4]; 9.29% in assay [5]; 3.61% in assay [6]. Further, the inhibition in assay [7] came to 2.94%; in assay [8] it was 3.39%; in assay [9], 31.8%; in [10], 2.1%; in assay [11], 17.9%; in [12], 12%. The inhibition is 53.4% in assay [13]; 1.97% in [14]; 8.16% in assay [15]; 4.01% in assay [16]; 10.6% in assay [17]; 10.5% in [18]. Besides, the inhibition in assay [19] is 6.6%; in assay [20], 4.59%.

In the case of `NCc1ccc(-c2nc(-c3ccc(Cl)c(O)c3)c(-c3ccncc3)[nH]2)cc1`, the inhibition in [1] is 2.58%; in [2], 0.34%; in assay [3], -0.1%; in assay [4], 0.14%; in assay [5], 3.18%; in assay [6], 0.02%. In addition, the inhibition in [7] was -1.08%; in [8], 1.18%; in assay [9] it was 0.18%; in assay [10], -0.05%; in assay [11], 1.13%; in assay [12] it was -1.17%. Further, the inhibition in [13] was -0.73%; in [14] it was -0.17%; in [15], -1.34%; in [16], 0.32%; in assay [17], 3.96%; in [18], -0.81%. Further, the figures for the inhibition in assay [19] and in assay [20] were 8.19% and -1.21%, respectively.

Take `COc1cc(C=NNc2ncnc3c2cnn3-c2ccccc2)ccc1O`: the inhibition is 6.47% in [1]; 0.58% in [2]; -3.11% in assay [3]; 2.48% in assay [4]; 11.3% in [5]; 3.34% in assay [6]. In addition, the inhibition in assay [7] was 2%; in assay [8], 1.39%; in assay [9], 1.57%; in assay [10], -0.02%; in [11], 2.11%; in assay [12], -0.48%. In addition, the inhibition in [13] is -0.21%; in [14] it was 0.22%; in assay [15], -0.53%; in assay [16] it was 5.32%; in assay [17], 18.5%; in assay [18], 7.72%. For the same compound, the inhibition in assay [19] came out at 20.4%; in assay [20], 3.55%.

Take `CNC(=O)c1cncc(/C=C/c2c(Cl)cccc2Cl)c1`: the inhibition in assay [1] is 2.64%; in assay [2] it was -1.52%; in assay [3], -0.36%; in assay [4] it was 0.96%; in assay [5] it was 8.72%; in [6], 4.13%. The inhibition in assay [7] is 4.55%; in assay [8], -0.49%; in [9] it was 1.79%; in assay [10], -3.71%; in [11], -0.92%; in assay [12] it was 1.26%. Moreover, the inhibition in assay [13] was found to be 7.42%; in assay [14], 1.11%; in assay [15], 1.46%; in assay [16], 11.9%; in [17], 50.9%; in [18] it was 2.71%. Also, the inhibition in [19] turned out to be 17.3%; in assay [20], 2.82%.

Take `CCCN1CCC=C(c2ccc(Nc3nc(Nc4ccccc4C(N)=O)c4cc[nH]c4n3)c(C)c2)C1`: the inhibition in assay [1] is 14.6%; in assay [2], -1.89%; in assay [3], -1.19%; in assay [4], -1.86%; in assay [5] it was 48.2%; in assay [6], 7.18%. For the same compound, the inhibition in [7] worked out at 16.4%; in assay [8] it was 2.16%; in [9], 7.46%; in assay [10], 0.34%; in assay [11], 4.08%; in assay [12], 2.03%. Also, the inhibition was 12.5% in assay [13]; 1.79% in [14]; 5.7% in assay [15]; 5.62% in assay [16]; 9.29% in [17]; 2.87% in assay [18]. Besides, the inhibition in assay [19] stood at 8.52%; in assay [20], 3.95%.

Regarding `COc1cc2ncn(-c3cc(O[C@@H](C)c4ccccc4Cl)c(C(N)=O)s3)c2cc1OC`, the inhibition in [1] came out at 5.29%; in [2] it was 0.19%; in [3] it was 1.28%; in [4], 5.83%; in assay [5], 8.24%; in assay [6] it was 6.55%. For the same compound, the inhibition was 6.6% in assay [7]; -0.02% in [8]; 1.8% in assay [9]; -0.11% in assay [10]; 0.91% in assay [11]; 0.03% in assay [12]. Moreover, the inhibition in assay [13] was determined as 4.24%; in [14] it was 1.26%; in [15] it was 1.22%; in assay [16] it was 6.27%; in assay [17], 18.1%; in assay [18] it was 2.99%. In addition, the inhibition in assay [19] is 12%; in assay [20] it was 4.39%.

These data come from ChEMBL document CHEMBL1961873, “Compounds: GSK PKIS; Assays: Nanosyn kinase panel” (2012).
